Experimental data reported in PubChem BioAssay AID1259240 (Keith Lab, Institute of Cancer Science, University of …, 2017).
Activity calls are given as the source filed them. Rule as the data show it: active = fold change mostly below about -2 (no sharp cut-off); inactive = mostly above about -1.8.

Assay: modulation of TERT promoter-driven luciferase – cell-based, luciferase reporter, human, primary screen (AID 1259240)
Conditions: A2780 TERT promoter luciferase reporter, 16 h; at 20 µM, fold versus average of vehicle-only wells

SMILES	fold change	outcome
O=C(Cn1nc(C(F)F)cc1C1CC1)N1CCCC1	1.2 (inactive)	–
COc1ccc(OC)c(NC(=O)CSc2nc(-c3cccs3)nc3c2c(=O)n(C)c(=O)n3C)c1	1.71 (inactive)	–
CCc1ccc2c(c1)c1n[nH]c(=S)nc1n2CC	1.17 (inactive)	–
O=C(Nc1ccc(C(F)(F)F)cc1)C1CCCN1S(=O)(=O)c1cccc2nsnc12 (stereo not given)	-1.19 (inactive)	–
CS(=O)(=O)Nc1ccc(Cl)c2cccnc12	-2.8 (active)	–
Cc1cc(NS(=O)(=O)c2ccc(NC(=O)[C@@H]3CCCC[C@@H]3C(=O)O)cc2)no1	-1.94 (inactive)	–
Nc1ncnc2c1nc1n2CC(O)CS1 (stereo not given)	-1.44 (inactive)	–
CCOc1ccc(-n2c(O)cnc2Nc2nc(C)cc(C)n2)cc1	-1.65 (inactive)	–
c1cc2nncn2nc1N1CCN(C2CCCCC2)CC1	-1.21 (inactive)	–
COc1nnc(-c2ccc(N3CCCCC3)c(N)c2)c2ccccc12	-1.98 (inactive)	–
Brc1ccc2c(c1)CN(Cc1ccc3c(c1)OCO3)CO2	-1.55 (inactive)	–
COC(=O)c1sc2ccccc2c1N	1.26 (inactive)	–
O=C(Cn1ncc2c3ccccc3n(Cc3ccccc3)c2c1=O)N1CCCC1	-1.21 (inactive)	–
CCOC(=O)CNc1c(N(C)C2CCCCC2)c(=O)c1=O	-1.1 (inactive)	–
CCCc1cc(C(=O)Nc2c(C)n(C)n(-c3ccccc3)c2=O)no1	-1.12 (inactive)	–
CCOC(=O)C1CCCN(c2c(N3CCN(c4ccc(F)cc4)CC3)c(=O)c2=O)C1 (stereo not given)	-1.2 (inactive)	–
CN(C)S(=O)(=O)c1cccc(-c2cn3cccnc3n2)c1	-2.07 (active)	–
COCCn1c(SCC(=O)NCC2CCCO2)nnc1-c1c[nH]c2ccccc12 (stereo not given)	–	inactive
O=C(NC1CCCCC1)c1cccc(NC2=NC3CS(=O)(=O)CC3S2)c1 (stereo not given)	-1.15 (inactive)	–
O=C(CN1C(=O)COc2ccc(S(=O)(=O)N3CCCCCC3)cc21)N1CCC2(CC1)OCCO2	-1.25 (inactive)	–

SMILES	fold change	outcome
O=C(CC1(O)C(=O)Nc2ccccc21)c1cc2ccccc2o1 (stereo not given)	1.08 (inactive)	–
CCC(C(=O)O)N1C(=O)/C(=C/c2ccc(OC)cc2)SC1=S (stereo not given)	-2.97 (active)	–
O=C(Nc1nnc(N2CCCCC2)s1)Nc1ccccc1Cl	-2.93 (active)	–
O=C(CSc1nc(-c2ccco2)cc(C(F)(F)F)n1)N1CCSCC1	-1.96 (inactive)	–
Cn1c(=O)c(=O)n(C)c2cc(S(=O)(=O)N3CCC(C(N)=O)CC3)ccc21	-1.21 (inactive)	–
COc1ccc(-c2c(C)oc3c(CN4CCN(C)CC4)c(O)ccc3c2=O)cc1OC	1.39 (inactive)	–
CCc1c2c(nc3sc(C(=O)NCc4ccc5c(c4)OCO5)c(N)c13)CC(C)(C)CC2=O	-1.01 (inactive)	–
CCCCNC(=O)c1ccc(CNc2c(NC3CCCC3)c(=O)c2=O)cc1	1.11 (inactive)	–
O=C(CSc1nnc(Cc2cc(=O)[nH]c(=O)[nH]2)n1-c1ccc(Cl)cc1)c1ccccc1	-1.09 (inactive)	–
Cc1cc(C)c2c(=O)n(CC(=O)N3CCCC3)sc2n1	1.19 (inactive)	–
COc1ccc(Nc2c(-c3c[nH]c4ccccc34)nc3cnccn23)cc1	-1.09 (inactive)	–
CC(CC(=O)N1CCN(c2ccc([N+](=O)[O-])cc2)CC1)CC1=NS(=O)(=O)c2ccccc2N1 (stereo not given)	-1.48 (inactive)	–
Cn1c(SCC(=O)NCc2ccco2)nnc1-c1c[nH]c2ccccc12	–	inactive
CCOC(=O)C1=C(CS(=O)(=O)c2ccc(F)c(C)c2)NC(=O)NC1c1cc(OC)ccc1OC (stereo not given)	1.23 (inactive)	–
CC(C)C(NS(=O)(=O)c1ccc2c(c1)oc(=O)n2C)C(=O)NCc1cccs1 (stereo not given)	-1.35 (inactive)	–
Cn1c(=O)c(=O)n(C)c2cc(S(=O)(=O)N3CCCC3C(=O)Nc3nccs3)ccc21 (stereo not given)	1.15 (inactive)	–
CN(Cc1ccco1)C(=O)c1ccc(CNc2c(N3CCCCC3)c(=O)c2=O)cc1	-1.11 (inactive)	–
CCOC(=O)N1CCC(Nc2c(N3CCN(c4ccccc4)CC3)c(=O)c2=O)CC1	-1.05 (inactive)	–
CC(C)C(NS(=O)(=O)c1cccc2nsnc12)C(=O)NC1CCCCC1C (stereo not given)	-1.42 (inactive)	–
O=C(Cc1ccc(NC2=NC3CS(=O)(=O)CC3S2)cc1)N1CCc2ccccc2C1 (stereo not given)	1.1 (inactive)	–
